MCL1-BIM inh: inhibitors of MCL1 binding to BIM-BH3, primary screen, biochemical, fluorescence polarization; GST-MCL1 / FITC-Bim-BH3 fluorescence polarization; inhibition, % at 10.9 µM; 0.68% of 320,000 active;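 active = inhibition above the mean inhibition of all tested compounds plus 3 SD, set per campaign, cut at about 40% in these data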;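 note: higher means more loss of mP so more displacement of Bim peptide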
Target sequence (Q07820 whole entry, looked up): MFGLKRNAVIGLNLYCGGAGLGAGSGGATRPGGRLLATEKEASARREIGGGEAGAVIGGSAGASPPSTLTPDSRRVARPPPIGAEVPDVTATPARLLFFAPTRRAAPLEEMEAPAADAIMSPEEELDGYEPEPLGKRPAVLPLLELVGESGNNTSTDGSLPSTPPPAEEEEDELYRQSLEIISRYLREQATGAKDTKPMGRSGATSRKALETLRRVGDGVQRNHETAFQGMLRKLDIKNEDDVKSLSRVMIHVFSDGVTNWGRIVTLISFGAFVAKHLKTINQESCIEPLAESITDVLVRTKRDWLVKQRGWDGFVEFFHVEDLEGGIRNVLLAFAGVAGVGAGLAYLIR
GLD-1 RNA inh: GLD-1/TGE RNA complex disruptors, primary screen, biochemical, fluorescence polarization. Female germline-specific tumor suppressor gld-1 (Caenorhabditis elegans), Q17339. purified GLD-1 + fluorescein TGE RNA. inhibition, % at 5.96 µM. 0.44% of 320,000 active. AID 2280, 2010;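 active = percent inhibition above a per-plate cutoff, the plate mean of test compounds plus 3 SD, cut at about 30% in these data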
Mcl-1 Bim block: inhibitors of Bim peptide binding to Mcl-1, primary screen, biochemical, bead-based flow cytometry, multiplex. Induced myeloid leukemia cell differentiation protein Mcl-1 (Homo sapiens), Q07820. Bim peptide-Mcl-1 binding. inhibition, % at 10 µM. 0.1% of 190,000 active; in the data active = inhibition above about 40%
Mcl1-Noxa inh: Mcl-1/Noxa binding inhibitors, primary screen, biochemical, TR-FRET, 1536-well | TR-FRET Mcl-1/Noxa peptide binding, 2 h | inhibition, % at 21.7 µM | 1.5% of 220,000 active | AID 1022, 2008;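 active = compounds that cut the protein-peptide binding signal by more than 50% relative to plate controls in a single-dose test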;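 note: His-tagged Mcl-1 with rhodamine Noxa BH3 peptide and terbium anti-His antibody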
Mcl1 Bid PPI: Mcl-1/Bid binding inhibitors, primary screen, biochemical, TR-FRET, 1536-well. Induced myeloid leukemia cell differentiation protein Mcl-1 (Homo sapiens), Q07820. TR-FRET Mcl-1/Bid-Dy647 peptide binding. inhibition, % at 21.7 µM. 0.97% of 220,000 active;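 active = compounds that cut the binding signal by more than half at the single screening dose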;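 note: His-tagged Mcl-1 with europium anti-His antibody binding Bid BH3 peptide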
Bcl-xL primary: inhibitors of human Bcl-xL, primary screen, biochemical, fluorescence polarization, HTS; Bcl-2-like protein 1 (Homo sapiens), Q07817; GST-Bcl-xL / FITC-Bim BH3 peptide fluorescence polarization; inhibition, % at 10.9 µM; 0.7% of 320,000 active; AID 2129, 2009;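 active = inhibition above the mean of all tested compounds plus 3 SD, cutoff set per campaign, cut at about 30% in these data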;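 note: inhibitors lower millipolarization by displacing the labeled peptide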
Target sequence (Q07817 whole entry, looked up): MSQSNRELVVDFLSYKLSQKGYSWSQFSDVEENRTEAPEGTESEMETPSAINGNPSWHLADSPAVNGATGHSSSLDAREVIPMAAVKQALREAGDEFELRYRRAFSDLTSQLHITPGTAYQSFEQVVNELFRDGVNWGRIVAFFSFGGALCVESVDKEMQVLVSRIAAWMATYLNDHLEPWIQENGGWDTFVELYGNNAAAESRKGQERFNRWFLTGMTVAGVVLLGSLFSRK
BCLXL inh confirm: Bcl-xL inhibitors blocking Bim BH3 binding, confirmation, counter-screen for MCL1 inhibitor project, biochemical, fluorescence polarization. shares compounds with MCL1-BIM inh. GST-Bcl-xL / FITC-Bim BH3 peptide FP binding. inhibition, % at 10.9 µM. 54% of 1,700 active;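 active = inhibition above a cutoff equal to the mean inhibition of all tested compounds plus 3 SD, cut at about 30% in these data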
MCL1 BIM confirm: inhibitors of MCL1 binding to BIM-BH3, confirmation, biochemical, fluorescence polarization, triplicate; shares compounds with MCL1-BIM inh; GST-MCL1 / FITC-Bim-BH3 fluorescence polarization; inhibition, % at 10.9 µM; 61% of 1,700 active;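 active = inhibition above the average of all tested compounds plus 3 SD, cut at about 40% in these data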
Each line names hits and unclear results; the compound was inactive in the other large screens (follow-up assays come after a bar, where shown). Rows were chosen to be rich in hits. Some 2.3% of all compounds tested hit in one or more screens of this group.

Nc1ncc(N=Nc2cc(C(=O)O)ccc2Cl)s1	MCL1-BIM inh 45, Mcl1-Noxa inh 67 (no result: Mcl-1 Bim block) | BCLXL inh confirm 36 | MCL1 BIM confirm 82
CCc1sc(C(C2C(=O)CC(C)(C)CC2=O)C2C(=O)CC(C)(C)CC2=O)cc1[N+](=O)[O-]	MCL1-BIM inh 43 | BCLXL inh confirm inactive | MCL1 BIM confirm 57
O=C(NC(Cc1ccccc1)C(=O)O)/C(=C/c1ccco1)NC(=O)c1cccc(Br)c1 (stereo not given)	MCL1-BIM inh 51, Bcl-xL primary 37 | BCLXL inh confirm inactive | MCL1 BIM confirm inactive
COC(=O)c1ccccc1Nc1cc(C)nc2nc(C)nn12	none
N=c1c(S(=O)(=O)c2ccc(Cl)cc2)cc2c(=O)n3ccccc3nc2n1C1CCCCC1	none (no result: Mcl-1 Bim block, Mcl1-Noxa inh, Mcl1 Bid PPI)
COc1ccc(Cn2ccnc2SCC(=O)NC2CCCC2)cc1	none (no result: Mcl-1 Bim block, Mcl1-Noxa inh, Mcl1 Bid PPI)
Cn1cnnc1SCC(=O)NCCc1ccc(Cl)cc1Cl	none
CCOc1cccc(C2C(C(=O)c3ccc(C)o3)=C(O)C(=O)N2c2nccs2)c1 (stereo not given)	MCL1-BIM inh 143, GLD-1 RNA inh 143, Bcl-xL primary 121 | BCLXL inh confirm 156 | MCL1 BIM confirm 183
Cc1ccc(-c2nc3ccc(Cl)cc3n2OC(C)C(=O)O)cc1 (stereo not given)	none
CC1C2C(c3ccccc3)N(C)C(=O)N(C)C2N(C)C(=O)N1C (stereo not given)	MCL1-BIM inh 55, Bcl-xL primary 55 | BCLXL inh confirm 38 | MCL1 BIM confirm 45
Cc1ccc(C)c(NC(=O)CN(C)C(=O)CC2OC(=O)c3ccccc32)c1 (stereo not given)	none (no result: MCL1-BIM inh, Mcl-1 Bim block, Mcl1-Noxa inh, Mcl1 Bid PPI, Bcl-xL primary)
Nn1c(SCc2cccc(Br)c2)nnc1-c1ccncc1	none (no result: Mcl-1 Bim block)
O=C1C=C(NNC(=O)c2cccnc2)CC(c2ccco2)C1 (stereo not given)	MCL1-BIM inh 53.6, GLD-1 RNA inh 119.9, Bcl-xL primary 49.0 | BCLXL inh confirm inactive | MCL1 BIM confirm inactive
CCOC(=O)N1CCN(c2c(NCCCN(CC)CC)c(=O)c2=O)CC1	none
O=C(Cn1cnc2sc(-c3ccccc3)cc2c1=O)NCc1ccco1	MCL1-BIM inh 62, Mcl1-Noxa inh 62 | BCLXL inh confirm inactive | MCL1 BIM confirm 62
O=C(C1=C(O)C(=O)N(CCc2ccccc2)C1c1ccncc1)c1cc2ccccc2o1 (stereo not given)	none
O=C(O)CCNc1ccc(NCCC(=O)O)c2c1C(=O)c1ccccc1C2=O	MCL1-BIM inh 154, GLD-1 RNA inh 77, Bcl-xL primary 114 (no result: Mcl-1 Bim block, Mcl1-Noxa inh, Mcl1 Bid PPI) | BCLXL inh confirm 102 | MCL1 BIM confirm 130
CCOc1ccc(NC(=O)CCC(=O)c2ccc(OC)cc2)cc1	none (no result: Mcl-1 Bim block, Mcl1-Noxa inh, Mcl1 Bid PPI)
Cc1cc(C(=O)COc2cccc3cccnc23)c(C)n1C	MCL1-BIM inh 177, GLD-1 RNA inh 151, Bcl-xL primary 147 | BCLXL inh confirm inactive | MCL1 BIM confirm inactive
C=CCn1c(SC(C)C(=O)c2c(N)n(C)c(=O)n(C)c2=O)nnc1-c1ccoc1C (stereo not given)	none (no result: Mcl-1 Bim block, Mcl1-Noxa inh, Mcl1 Bid PPI)
Cn1c(=O)c(NC2CCCCC2)c2c3c(cccc31)C(=O)c1ccccc1-2	none (no result: MCL1-BIM inh, GLD-1 RNA inh, Bcl-xL primary)
C=CCOc1ccc(/C=C2\SC(=Nc3cccnc3)NC2=O)cc1	MCL1-BIM inh 64, Bcl-xL primary 64 (no result: Mcl-1 Bim block) | BCLXL inh confirm 65 | MCL1 BIM confirm 74
O=C(CN1C(=O)C2C3CCC(C3)C2C1=O)NCc1ccco1 (stereo not given)	MCL1-BIM inh 53 | BCLXL inh confirm inactive | MCL1 BIM confirm inactive
CCC(C)NC(=O)CNC(=O)c1nn(-c2ccc(OC)c(Cl)c2)c(=O)c2ccccc12 (stereo not given)	none (no result: Mcl-1 Bim block, Mcl1-Noxa inh, Mcl1 Bid PPI)
CC(O)[C@H]1CNCCN1CCc1cccc(F)c1 (stereo not given in full)	none (no result: Mcl-1 Bim block, Mcl1-Noxa inh, Mcl1 Bid PPI)
COc1ccc(C(=O)NN/C(C)=C/C(=O)C(F)(F)C(F)(F)C(F)(F)F)cc1	none
c1nc2ccc(Cc3ccc4nc[nH]c4c3)cc2[nH]1	none (no result: Mcl-1 Bim block, Mcl1-Noxa inh, Mcl1 Bid PPI)
O=c1nc(/C=C/c2ccc(-c3ccc(F)cc3)o2)cc(C(F)(F)F)[nH]1	MCL1-BIM inh 43.7 | BCLXL inh confirm 40.1 | MCL1 BIM confirm inactive
COc1ccc(N(CC(=O)NCc2ccc(F)cc2)C(=O)c2snc(C(N)=O)c2N)cc1OC	none (no result: Mcl-1 Bim block, Mcl1-Noxa inh, Mcl1 Bid PPI)
CCOC(=O)COc1nc2c(c(-c3ccco3)c1C#N)CCc1ccccc1-2	none (no result: Mcl-1 Bim block)
CC(C)N(Cc1ccccc1)S(=O)(=O)c1ccc(Cl)nc1	none (no result: Mcl-1 Bim block, Mcl1-Noxa inh, Mcl1 Bid PPI)
Cn1nc(-c2ccc(Cl)cc2)nc2c(=O)n(C)c(=O)nc1-2	MCL1-BIM inh 96, GLD-1 RNA inh 78, Bcl-xL primary 90 | BCLXL inh confirm 94 | MCL1 BIM confirm 121
C=CCSc1nc(-c2ccc(OC)cc2)c(C#N)c(=O)n1CC=C	none (no result: MCL1-BIM inh, GLD-1 RNA inh, Bcl-xL primary)
CC(C)CCNC(=O)C(=O)Nc1cc2c3c(c1)CCC(=O)N3CCC2	none (no result: Mcl-1 Bim block, Mcl1-Noxa inh, Mcl1 Bid PPI)
Nc1nc(=S)c2ncn(C3OC(CO)C(O)C3O)c2[nH]1 (stereo not given)	MCL1-BIM inh 82, Mcl1-Noxa inh 89 (no result: Mcl-1 Bim block) | BCLXL inh confirm inactive | MCL1 BIM confirm 47
CCOc1ccc(N2CSC3=C(C#N)C(c4ccco4)CC(=O)N3C2)cc1 (stereo not given)	MCL1-BIM inh 77.7 | BCLXL inh confirm inactive | MCL1 BIM confirm 62.8
N#CC(C#N)=C1C=CC=CN1/C(=C\c1ccccc1)C(=O)c1cccs1	MCL1-BIM inh 42, Mcl1-Noxa inh 63 | BCLXL inh confirm 37 | MCL1 BIM confirm 65
CC(=O)Oc1ccc2c(c1)Oc1cc(OC(C)=O)ccc1C21OC(=O)c2ccccc21	MCL1-BIM inh active, GLD-1 RNA inh 142, Bcl-xL primary 181 (no result: Mcl-1 Bim block) | BCLXL inh confirm 154 | MCL1 BIM confirm 186
O=C(c1ccco1)[C@@H]1[C@@H]2C(=O)N(c3ccccc3)C(=O)[C@@H]2C2c3ccccc3C=CN21 (stereo not given in full)	MCL1-BIM inh 79.3, GLD-1 RNA inh 69.2, Bcl-xL primary 78.6 (no result: Mcl-1 Bim block, Mcl1-Noxa inh, Mcl1 Bid PPI) | BCLXL inh confirm 59.5 | MCL1 BIM confirm 77.2
C=CCn1c(=O)/c(=C/c2cc(OC)c(OC)c(OC)c2)s/c1=C(/C#N)c1nc2ccccc2n1C	MCL1-BIM inh 123.4, Bcl-xL primary 112.3 | BCLXL inh confirm 144.6 | MCL1 BIM confirm 169.2
C[C@H](O)C(=O)C1=Nc2c(nc(N)[nH]c2=O)NC1	none (no result: Mcl-1 Bim block, Mcl1-Noxa inh, Mcl1 Bid PPI)
Cc1cc2ncn(/N=C/c3ccc(-c4ccccc4)o3)c2cc1C	none

Assay outcomes deposited in PubChem by several laboratories.
